About 83,000 compounds went through this panel and 20% of them were active in at least one assay; those are over-represented in the sample as a whole.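 Cells were grown in 96-well plates and exposed to the test compound at a single concentration for 48 hours; results are reported as percent growth, with values below 10 considered active.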 A number with no mark means an inactive call. Activity calls are given as the source filed them.
Legend:
Assay in all cases: NCI-60 one-dose screen, 48 h (100 = growth as untreated, 0 = no growth, -100 = all killed)
Details in all cases: 10 µM unless noted
[1] = system: NCI-H23 lung
[2] = system: NCI-H226 lung
[3] = system: NCI-H322M lung
[4] = system: HOP-62 NSCLC
[5] = system: NCI-H460 lung
[6] = system: HOP-92 NSCLC
[7] = system: NCI-H522 lung
[8] = system: A549/ATCC NSCLC
[9] = system: 786-0 renal
[10] = system: COLO 205 colon

| SMILES | growth [1] | growth [2] | growth [3] | growth [4] | growth [5] | growth [6] | growth [7] | growth [8] | growth [9] | growth [10] |
| --- | --- | --- | --- | --- | --- | --- | --- | --- | --- | --- |
| C/C(=C(/c1ccc(Cl)cc1)c1ccc(OCCN2CCCC2)cc1)c1ccc(Cl)cc1 | 80.3% | 107% | 92.9% | 104% | 70.6% | 69.5% | 88.8% | 63.4% | 82.7% | 48.5% |
| COc1ccc(C(=O)Nc2cccc(C3CC(=O)c4c(cc(OC)c(OC)c4OC)O3)c2)cc1 (centres undefined) | 35.2% | 25% | 37.8% | 14.1% | 4.37% (active) | 34.3% | -37.1% (active) | 28.5% | 13.8% | -5% (active) |
| O=C1N(Cc2ccccc2Cl)c2ccccc2C12NN=C(c1cccc(Cl)c1)S2 (centres undefined) | -18.7% (active) | -58.4% (active) | -12.7% (active) | -22.6% (active) | -50.7% (active) | – | 16.7% | -63.7% (active) | -67.7% (active) | 66.8% |
| COC(C(=O)[C@@H](O)[C@@H](C)O)[C@@H]1Cc2cc3cc(O[C@H]4C[C@@H](O[C@H]5C[C@@H](O)[C@H](O)C(C)O5)[C@H](O)C(C)O4)cc(O)c3c(O)c2C(=O)[C@H]1O[C@H]1C[C@@H](O[C@H]2C[C@@H](O[C@H]3C[C@@H](OC)[C@H](O)C(C)O3)[C@@H](O)C(C)O2)[C@H](O)C(C)O1 (some centres undefined) | 47.4% | 38.8% | 50.2% | 18.8% | 18.7% | – | 15.5% | 19.2% | 50.7% | – |
| O=C(O)c1[nH]c(=O)[nH]c(=O)c1[N+](=O)[O-] | 109% | 108% | 119% | 104% | 115% | 88% | 138% | 106% | 106% | 112% |
| O=C(OCc1ccc2cccc(O)c2n1)N1CCN(C(=O)c2cc3cc(F)ccc3[nH]2)CC1 | -22.8% (active) | 56.9% | 60% | -29.7% (active) | -47.6% (active) | -75.9% (active) | -63.2% (active) | -56.2% (active) | -87.1% (active) | -77.4% (active) |
| O=C1c2cccc(NCCN=Cc3cc(O)ccc3O)c2C(=O)c2c(NCCN=Cc3cc(O)ccc3O)cccc21 | -26.1% (active) | 6.91% (active) | -11.3% (active) | -9.1% (active) | -70.8% (active) | – | -65% (active) | -55.6% (active) | 0.261% (active) | -41.4% (active) |
| Cc1nc2ncnc(Cl)c2[nH]1 | 95.3% | 101% | 98.2% | 112% | 104% | – | 91.3% | 93.1% | 105% | 113% |
| COCCn1c(-c2csc(-c3cn(C)c4ccc(OC)cc34)n2)cc2cccnc21 | 63.8% | 81.3% | 82.4% | 60.9% | 21.7% | – | -24.5% (active) | 48% | 30.9% | 37.5% |
| CC1(C)CC2=C3C=C[C@@H]4[C@@]5(C)CCC(=O)C(C)(C)[C@@H]5CC[C@@]4(C)[C@]3(C)CC[C@@]2(C(=O)O)CC1=O | 71.6% | 53% | 59.7% | 76% | 76.7% | – | 65.1% | 48.3% | 31.7% | 68.6% |
| Cn1cc(-c2csc(-c3c[nH]c4ccc(Br)cc34)n2)c2cnccc21 | -64.2% (active) | -55.7% (active) | -44.5% (active) | -66.7% (active) | -82.4% (active) | -86.2% (active) | -66.8% (active) | -77.5% (active) | -90.5% (active) | -72.9% (active) |
| C1=C(N2CCCC2)CCC1 | 100% | 109% | 109% | 103% | 93.2% | – | 94.6% | 99% | 105% | 124% |
| COc1ccc2[nH]cc(C(c3cc(F)cc(F)c3)c3c[nH]c4ccc(OC)cc34)c2c1 | 67.2% | 97.4% | 70.3% | 93.4% | 64.4% | 54.3% | 69.3% | 69.4% | 92.4% | 78.1% |
| CC(C)CCNC(=O)Cn1cccc(NC(=O)OCc2ccccc2)c1=O | 88% | 87.4% | 112% | 93.8% | 102% | 91.5% | 88.2% | 95.6% | 111% | 108% |
| CCOC(=O)c1cc(C(=O)c2cc(OC)c(OC)c(OC)c2)n2ccc(-c3ccncc3)cc12 | 94.8% | 95.9% | 106% | 90.1% | 97.4% | 65.8% | 68.7% | 80% | 90.2% | 103% |
| COc1ccc(N2CCC(=O)NC2=S)cc1 | 96.2% | 98.6% | 112% | 107% | 104% | – | 88.9% | 108% | 104% | 106% |
| O=S(=O)(NCCNc1nccc(-c2c(-c3cccc(F)c3)nc3occn23)n1)c1ccc(Br)cc1 | 87.9% | 75.5% | 82.1% | 90.1% | 68.5% | – | 81.8% | 53.9% | 76.3% | 85.4% |
| CCCCC(=O)c1ccco1 | 89.2% | 95.1% | 105% | 88.7% | 106% | – | 92.2% | 97.9% | 97.5% | 104% |
| COC(=O)[C@]1(C)CCC[C@]2(C)[C@H]3C[C@H]4C(C(C)C)=C[C@]3(CC[C@H]21)[C@H]1[C@@H]4[C@@H](OCCC#N)CC[C@@H]1OCCC#N | 46.3% | 46.1% | 98.6% | 75.3% | 33.3% | – | 28.4% | 37.4% | 37.3% | 11.9% |
| CCCCC(=O)Nc1ncc(Cc2ccc(Cl)cc2)s1 | 90.3% | 82% | 86.8% | 68.8% | 60.7% | – | 50.1% | 53.1% | 80.7% | 76.5% |
| C=CCc1c(O)c(C(=O)/C=C/c2ccc(Cl)cc2)c(OC)c2ccoc12 | 57.1% | 28.7% | 75.8% | 85.4% | 49.8% | – | 35.7% | 47.3% | 78% | 73.7% |
| O=C1c2cccnc2C(=O)c2c1c(C(=O)NCCn1ccnc1)c1ccccn21 | 5.02% (active) | 51.5% | 22.3% | 14% | -41.3% (active) | 56.3% | -9.62% (active) | 1.78% (active) | 49% | -27.6% (active) |
| c1ccc(C2=NN[C@H](c3cn(-c4ccccc4)nc3-c3ccccc3)C2)cc1 | 59.3% | 25.5% | 47.8% | -14.5% (active) | 29% | – | 75.6% | 17.1% | 6.85% (active) | 66.5% |
| Cc1ccc(-c2nc(N3CCNCC3)c3oc(-c4ccccc4)nc3n2)cc1 | 35.3% | 110% | -78.5% (active) | -6.18% (active) | -72.5% (active) | – | -81.8% (active) | 3.88% (active) | -87.8% (active) | -91.1% (active) |
| O=C(O)CCCN1C(=O)/C(=C/C(Cl)=C/c2ccccc2)SC1=S | 31.3% | 41.9% | 77.2% | 88% | 57.4% | – | 12.2% | 65% | -11.5% (active) | 11.6% |
| O=S(=O)(Nc1cc(Br)c(O)c2ccccc12)c1ccc(F)cc1 | 53.1% | 97.5% | 94.9% | 103% | 103% | – | 77.3% | 102% | 111% | – |
| COc1ccc(-c2nn(-c3ccccc3)cc2/C=C2/SC(=S)N(C)C2=O)cc1 | 94.5% | 55.1% | 60.8% | 25.3% | 11.2% | 74.7% | 91.2% | 36.8% | 1.33% (active) | 64.4% |
| COc1ccccc1Nc1nc2c(s1)C1=CC[C@H]3[C@@H]4CC[C@H]([C@H](C)CCCC(C)C)[C@@]4(C)CC[C@@H]3[C@@]1(C)CC2 | 93.3% | 103% | 101% | 95.9% | 108% | 90.8% | 106% | 103% | 114% | 106% |
| COC(=O)/C=C1/SC(=Nc2ccc(C)cc2)N(CCc2c[nH]c3ccc(O)cc23)C1=O | 72.7% | 83.1% | 97.7% | 55.6% | 52.2% | – | 42.5% | 84% | 57.2% | – |
